In PubChem BioAssay (NCI):
This is part of a sample that, as a whole, favours compounds with a hit. Of some 83,000 tested, about 20% had one in any assay.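 96-well plates, one dose, 48 hours. Percent growth reported; active if below 10.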 Values without a mark were called inactive. The source made the active and inactive calls.

Tested on: LOX IMVI melanoma
Test: NCI-60 one-dose screen, 48 h (100 = growth as untreated, 0 = no growth, -100 = all killed)
Conditions: 10 µM unless noted

**Q.** `CCN1CCN(/C(=N\c2sc(-c3ccccc3)nc2-c2ccccc2)c2ccccc2)CC1` was tested. Which growth did it give?
**A.** 80.1%

**Q.** `CCCCN1C(=O)/C(=c2\sc3n(c2=O)C2C(NN=3)N(CC)C(=O)N2CC)c2cc(Cl)ccc21` (centres undefined) was tested. Which growth did it give?
**A.** 75.6%

**Q.** For `OC1CCN(CCCOc2c3ccc(Cl)cc3nc3c2oc2ccc(Cl)cc23)CC1`, which growth is on record?
**A.** -92.9% (active)

**Q.** For `Nc1c(C(=O)Nc2ccc(Cl)cc2)sc2nc(-c3cnccn3)cc(-c3cccs3)c12`, which growth is on record?
**A.** -16.8% (active)

**Q.** For `Cc1ccc(-c2nc(C(Cl)Cl)nc3cc(-c4ccccc4)nn23)cc1`, which growth is on record?
**A.** 43.6%

**Q.** Which growth does the source give for `OC1CCN(CCCOc2c3ccccc3nc3c2oc2ccccc23)CC1` here?
**A.** -63.3% (active)

**Q.** `CN(C)CCCNc1c2ccccc2nc2c1oc1ccc(Cl)cc12` was tested. Which growth did it give?
**A.** -86.5% (active)

**Q.** With `OC1CCN(CCCOc2c3ccc(Cl)cc3nc3c2oc2ccccc23)CC1` as the compound, how does the growth read?
**A.** -85.8% (active)

**Q.** Which growth does the source give for `COc1cc(OC)c(C2C(Cl)C(=O)N2Nc2ncnc3ccccc23)cc1OC` (centres undefined) here?
**A.** 45.6%

**Q.** Which growth does the source give for `CN(C)CCCOc1c2ccc(Cl)cc2nc2c1oc1ccc(Cl)cc12` here?
**A.** -77.2% (active)

**Q.** With `Cc1[nH]nc2ncc(C#Cc3cncc(C(=O)Nc4ccc(CN5CCN(C)CC5)c(C(F)(F)F)c4)c3)cc12` as the compound, how does the growth read?
**A.** -23.4% (active)

**Q.** For `O=c1[nH]c2ccc(Cl)cc2cc1CSc1ccccc1Nc1nccc(-c2ccc(Cl)cc2)n1`, which growth is on record?
**A.** 98.4%

**Q.** How did the growth turn out when `COc1ccc(-c2nc3ccc(-c4nnc(SCC(=O)Nc5ccc(C(=O)/C=C/c6ccccc6)cc5)o4)cc3[nH]2)cc1OC` was run?
**A.** -11.8% (active)

**Q.** For `N#Cc1nc(-c2ccccc2)oc1S(=O)(=O)N1CCN(CCc2ccccn2)CC1`, which growth is on record?
**A.** -79.2% (active)
